About 16,000 (4.4%) of roughly 360,000 compounds were called active. Roughly 9% stayed inconclusive and do not appear here. Calls come from the whole dose curve; as a rule, active = well fitted inhibition curve with a large enough effect; inconclusive = small, poorly fitted or top-dose-only effect; inactive = no such curve, though single readings can be large or run the other way. For the sample, actives were picked, then their nearest neighbours and some compounds at random.
Target: Bromodomain adjacent to zinc finger domain protein 2B (Homo sapiens) (UniProt Q9UIF8)
Assay: qHTS Assay for Inhibitors of BAZ2B; note: nearly all actives have a fitted effect of over 60% in size
Details: AlphaScreen BAZ2B-H3K14Ac peptide displacement; series mostly up to 114 µM; activity change, negative = inhibition: at the top concentration
Procedure, shortened: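 Multi-concentration screen (max 110 uM) measuring displacement of acetylated histone H3 peptide from BAZ2B by AlphaScreen, using 50 nM protein, 50 nM peptide and 10 ug/mL streptavidin donor plus Ni-chelate acceptor beads.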
% is set by controls: 0 for no effect and ±100 for the full control effect; potency is the fitted concentration of half-maximal effect.

Chain of Bromodomain adjacent to zinc finger domain protein 2B (Homo sapiens) (Q9UIF8 whole entry, looked up, the tested form may be a part): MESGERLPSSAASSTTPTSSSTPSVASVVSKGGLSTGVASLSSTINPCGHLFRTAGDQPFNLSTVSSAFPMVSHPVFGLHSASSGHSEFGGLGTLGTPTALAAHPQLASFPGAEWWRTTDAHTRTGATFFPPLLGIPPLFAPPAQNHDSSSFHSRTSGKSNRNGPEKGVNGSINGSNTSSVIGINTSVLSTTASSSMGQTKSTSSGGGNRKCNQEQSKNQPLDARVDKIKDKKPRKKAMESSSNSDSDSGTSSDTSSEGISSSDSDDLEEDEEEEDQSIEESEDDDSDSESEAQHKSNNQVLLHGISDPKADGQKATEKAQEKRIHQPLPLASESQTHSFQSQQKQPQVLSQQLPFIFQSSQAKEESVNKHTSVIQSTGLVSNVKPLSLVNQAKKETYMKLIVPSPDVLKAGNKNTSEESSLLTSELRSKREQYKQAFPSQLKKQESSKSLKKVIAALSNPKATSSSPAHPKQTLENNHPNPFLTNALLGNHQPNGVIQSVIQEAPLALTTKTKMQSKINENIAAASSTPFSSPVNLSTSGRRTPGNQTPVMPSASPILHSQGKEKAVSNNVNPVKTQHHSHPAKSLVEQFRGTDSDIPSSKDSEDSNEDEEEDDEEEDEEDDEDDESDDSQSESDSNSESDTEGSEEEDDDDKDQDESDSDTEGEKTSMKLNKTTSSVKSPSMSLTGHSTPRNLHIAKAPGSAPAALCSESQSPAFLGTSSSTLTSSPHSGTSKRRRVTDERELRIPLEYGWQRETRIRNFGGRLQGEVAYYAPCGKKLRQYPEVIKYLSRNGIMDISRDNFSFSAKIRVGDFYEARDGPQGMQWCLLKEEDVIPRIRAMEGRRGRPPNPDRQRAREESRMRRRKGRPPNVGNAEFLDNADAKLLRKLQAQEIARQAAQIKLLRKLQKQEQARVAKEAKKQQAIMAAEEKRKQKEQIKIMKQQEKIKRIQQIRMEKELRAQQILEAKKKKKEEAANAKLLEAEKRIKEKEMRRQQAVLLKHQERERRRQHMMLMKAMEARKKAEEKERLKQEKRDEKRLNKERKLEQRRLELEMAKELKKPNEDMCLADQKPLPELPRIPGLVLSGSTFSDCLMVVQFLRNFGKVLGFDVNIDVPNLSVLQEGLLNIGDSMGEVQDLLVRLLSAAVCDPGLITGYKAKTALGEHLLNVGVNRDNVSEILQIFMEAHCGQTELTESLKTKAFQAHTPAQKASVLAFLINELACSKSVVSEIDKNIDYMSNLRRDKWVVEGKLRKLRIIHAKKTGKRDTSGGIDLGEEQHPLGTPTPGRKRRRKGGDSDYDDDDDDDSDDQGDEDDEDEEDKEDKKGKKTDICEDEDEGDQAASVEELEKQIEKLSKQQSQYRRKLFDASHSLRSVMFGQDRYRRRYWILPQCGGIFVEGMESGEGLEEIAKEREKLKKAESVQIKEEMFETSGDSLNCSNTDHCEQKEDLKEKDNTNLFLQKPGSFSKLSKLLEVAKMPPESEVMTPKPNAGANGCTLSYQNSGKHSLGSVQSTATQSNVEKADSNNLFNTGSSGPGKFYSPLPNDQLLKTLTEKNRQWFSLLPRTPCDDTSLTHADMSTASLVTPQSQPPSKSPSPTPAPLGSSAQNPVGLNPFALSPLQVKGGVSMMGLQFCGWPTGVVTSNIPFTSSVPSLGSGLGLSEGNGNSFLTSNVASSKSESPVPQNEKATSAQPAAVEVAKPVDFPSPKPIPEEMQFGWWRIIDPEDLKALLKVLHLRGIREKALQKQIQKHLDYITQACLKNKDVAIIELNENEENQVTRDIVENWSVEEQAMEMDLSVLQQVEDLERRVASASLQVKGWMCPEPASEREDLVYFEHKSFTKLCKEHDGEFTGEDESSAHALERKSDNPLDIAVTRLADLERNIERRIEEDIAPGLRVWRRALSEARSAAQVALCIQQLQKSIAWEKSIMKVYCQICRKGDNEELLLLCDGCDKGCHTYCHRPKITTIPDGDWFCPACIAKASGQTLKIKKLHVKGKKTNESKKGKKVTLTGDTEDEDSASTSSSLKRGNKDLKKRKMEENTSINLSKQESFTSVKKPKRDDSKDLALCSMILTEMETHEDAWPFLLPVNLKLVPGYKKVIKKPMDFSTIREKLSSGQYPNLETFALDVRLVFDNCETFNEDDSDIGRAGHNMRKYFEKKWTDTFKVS

Activity change, negative = inhibition, inactive:
CC(=O)N1CCCc2cc(S(=O)(=O)N3CCC(C(=O)NCc4ccc(F)cc4)CC3)ccc21 -6.68%
Cc1ccc(-n2ncc(C(=O)N(C)Cc3ccccc3)c2-n2cccc2)cc1 -21.1%
Cc1ccc(C(=O)N2c3ncnn3C3(CCCCC3)[C@@H]3CCCC[C@@H]32)cc1 -14.5%
Cc1ccc(OCC(=O)Nc2ccc(Cl)c(-c3nc4ccccc4[nH]3)c2)cc1C -24.8%
Cc1ccc(C)c(OCC(=O)Nc2sc3c(c2C#N)CCCC3)c1C 6.56%
O=C(CCCCCN1C(=O)c2cccc3cccc(c23)C1=O)NCc1ccco1 5.06%
COc1ccc(OCCCC(=O)Oc2ccc(OC)cc2)cc1 -6.9%
CCOc1ccc(-n2c(O)c(/C=N/Nc3nc(C)cc(C)n3)c3ccccc3c2=O)cc1 -7.49%
O=C(Nc1ncccc1O)c1ccc(C(=O)c2ccccc2)cc1 -32.2%
CCC(=O)N1CCc2cc(CNC(=O)Nc3ccccc3Cl)ccc21 -7.45%
Cc1cccc(NC(=O)Cn2nc(-c3ccc(Cl)cc3)c3ccccc3c2=O)c1 -1.81%
COc1ccc(N2C(=O)CS(=O)(=O)C23C(=O)N(Cc2ccc(C)cc2)c2ccccc23)cc1Cl (stereo not drawn) 1.71% [at 57.1 µM]
O=C(Cn1cc(SCc2cccc(Cl)c2)c2ccccc21)N1CCCCC1 1.17%
Cc1ccc(/C=N/NC(=O)c2cc3ccccc3cc2O)o1 -28.4%
Cn1c(COc2ccccc2C(C)(C)C)nc2ccccc21 -4.66%
COC(=O)Cc1ccc(NC(=S)NCc2ccccc2)cc1 -2.73%
COc1cccc2c1cc1c(=O)n(CC(=O)N3CCN(c4ccccc4)CC3)nc(C)n12 0.516%
CCOC(=O)CNC(=O)N1c2ccccc2Sc2ccccc21 1.76%
COc1ccc(C(c2nnnn2Cc2cccs2)N2CCN(c3ccccc3)CC2)cc1OC (stereo not drawn) -35.7%
C#CCOc1ccc(C2CC(=O)Nc3c2c(C)nn3-c2nc(C)cc(C)n2)cc1 (stereo not drawn) -37.9%
Cc1ccc(-c2nn(CCC(=O)Nc3ccc(Cl)c(Cl)c3)c(=O)c3ccccc23)cc1 -11.8%
Cc1ccc(-n2[nH]c(C)c(/C=N/N3C(=O)c4cccc5cccc(c45)C3=O)c2=O)cc1 1.55%
Cc1c(C)c(C)c(S(=O)(=O)NCCc2ccccn2)c(C)c1C -3.43%
O=S(=O)(c1ccc2nc(NCc3ccccc3Cl)ccc2c1)N1CCCCC1 -19.2%
CC1CCCN(CC(O)COCc2ccccc2)C1 (stereo not drawn) -6.53%
COC(=O)C1=CN(Cc2ccc(OC)cc2)C=C(C(=O)OC)C1c1ccc(O)c(OC)c1 11.4%
Cc1cccc(C(=O)Nc2nnc(S(=O)(=O)N3CCCCCC3)s2)c1 -1.37%
Cc1ccc(N(CC(=O)NCc2ccc(Cl)cc2)S(=O)(=O)N(C)C)cc1 2.41%
CCOc1ccc(NC(=O)CCC(=O)N2CC(C)Oc3ccc(C)cc32)cc1 (stereo not drawn) 0.864%
CCCn1c2ccccc2c2cnn(CC(=O)NCC3CCN(Cc4ccc(C)cc4)CC3)c(=O)c21 -14.3%
Cc1ccc(NC(=O)c2oc3ccc(S(=O)(=O)N4CCCCC4)cc3c2C)cc1Cl 2.57%
COc1ccc(Cl)cc1S(=O)(=O)N1CCC(c2ccncc2)CC1 -3.34%
Cc1nn(Cc2ccc(F)cc2)c(C)c1NC(=O)c1cc(CC(C)C)on1 2.89%
Cc1cc(C)c2oc(C(=O)Nc3c(C(=O)Nc4ccccc4)oc4ccccc34)cc(=O)c2c1 -1.94%
COc1ccc2[nH]cc(CCN3C(=O)c4ccc(C(=O)O)cc4C3=O)c2c1 -3.1%
COC(=O)CN1C(=O)C(O)=C(C(C)=O)C1c1ccc([N+](=O)[O-])cc1 (stereo not drawn) -0.86%
Cc1cccc(N(C)C(=O)CS(=O)(=O)c2cccc3nsnc23)c1 5.25%
Cc1ccc(C)c(N2C(=O)N(Cc3c(F)cccc3Cl)c3ccccc3S2(=O)=O)c1 -12.1%

Potency, active:
CC(O)CN(Cc1ccc(Cl)cc1)CC(C)O (stereo not drawn) 56.2 µM
CCN(c1ccc(NC(=O)COC(=O)CCc2nc3ccccc3n2-c2ccccc2)cc1)C(C)C 25.1 µM
COc1ccc(N2CCN(c3ccc([N+](=O)[O-])cc3Cl)CC2)cc1 10 µM
O=C(O)C(c1ccccc1)N1C(=O)/C(=C\c2ccc(-c3cccc(Cl)c3)o2)SC1=S (stereo not drawn) 22.4 µM
Cc1c(C(=O)c2cccc([N+](=O)[O-])c2)c2ccccn2c1CCC#N 50.1 µM
CN1C2CCC1/C(=C\c1ccccc1Cl)C(=O)/C2=C\c1ccccc1Cl 39.8 µM
CC(=O)c1c(C)n(-c2ccc(N(C)C)cc2)c2ccc(OCC(N)=O)cc12 50.1 µM
Cc1ccc(NS(=O)(=O)c2ccc(N/N=C/c3ccccc3OCC(=O)O)c([N+](=O)[O-])c2)c(C)c1 7.94 µM
Cc1csc(NC(=O)CN2CCCCCC2)n1 50.1 µM
C/C(=N\Nc1cccc(C(=O)O)c1)c1ccc2c(c1)Nc1ccccc1S2 44.7 µM

Reference: PubChem BioAssay AID504333 (National Center for Advancing Translational Sciences (NCATS), 2011)
